This is an account of results in PubChem BioAssay (Tox21).

Activity calls are given as the source filed them. The call rests on the fitted dose curve; in most records, active means well fitted curve in the direction sought with a large enough effect in the repeat runs; inconclusive means weak or mixed curves; inactive means flat fitted curve, though single readings scatter.

This experiment can be described thus: qHTS assay to test for compound auto fluorescence at 535 nm (green) in HepG2 cell free culture (AID 720686). To be noted: Cell-free medium, green autofluorescence 485/535 nm; series mostly up to 91.3 µM. An excerpt: U.S. Tox21 Program National Center for Advancing Translational Sciences [NCATS] NIH Chemical Genomics Center [NCGC] U.S. Environmental Protection Agency [EPA] National Institutes of Environmental Health Sciences [NIEHS] National Toxicology Program [NTP] U.S. Food and Drug Administration [FDA] Tox21 Assay Overview: Compound auto fluorescence often interferes with screening of the compound library against various biological targets and signaling pathways. Some of these compounds may have fluorophoric properties. Such properties may interfere with the assay outputs resulting in false positives and/or negatives. To decrease such complications and ensure the compound activities are relevant in terms of biological response, the Tox21 10K compound library was screened for auto fluorescence. From the fluorophores used as reporter signals in our screening assays, the auto fluorescence equivalencies of compounds against three fluorophores have been evaluated: Triamterene, Fluorescein and Rose Bengal sodium for blue, green and red fluorescence, respectively. The fluorescence intensities were measured using Excitation/Emission wavelengths at 405/460nm, 485/535nm and 540/590nm for blue, green and red labels, respectively. This assay includes the green fluorescence data.
Tox21 Assay Protocol Summary: 5 uL of culture medium (MEM containing 10% FBS) per well was dispensed into black wall/clear bottom 1536-well plates using a Multidrop Combi Dispenser (ThermoFisher Scientific, Waltham, MA). After 23 nL compound or DMSO vehicle was transferred into assay plate by a pintool work station (Kalypsys, San Diego, CA), fluorescence intensities in the assay plates were measured by an Envision (PerkinElmer, Shelton, CT) plate reader using three labels for measuring blue, green and red fluorescence at […] 460, 535 and 590nm respectively.
A general note: Quantitative high-throughput screening tests each substance at several concentrations.
In the case of `Cn1cc[nH]c1=S`, the molecule was called inactive. For `OC(Cn1cncn1)(Cn1cncn1)c1ccc(F)cc1F`, the call was inactive.

Take `O=C(O)CS`: the call was inactive. As for `O=S(=O)(O)c1ccc2cc(O)ccc2c1`, the molecule was called inactive. With `Cc1cn([C@H]2C[C@H](N=[N+]=[N-])[C@@H](CO)O2)c(=O)[nH]c1=O`, the molecule was classed as inactive. Consider `CC(=O)NS(=O)(=O)c1ccc(N)cc1`, for which the molecule was called inactive.

On to `O=C(O)CCC(=O)O`, for which the molecule was classed as inactive. In the case of `COc1c2occc2cc2ccc(=O)oc12`, the outcome was inactive. Take `CCCC(O)C(CC)CO` (stereo not given): the call was inactive. For `O=C(c1ccccc1)C(O)c1ccccc1` (stereo not given), the result was inactive. With `CCCC(CCC)C(=O)O`, the molecule was called inactive.

For `O=S(=O)(O)NC1CCCCC1`, the molecule was classed as inactive. Then `CC(O)CO` (stereo not given), with “inactive”; and `CCCNC(=O)NS(=O)(=O)c1ccc(Cl)cc1`, with “inactive”; and `COc1ccc2[nH]cc(CCNC(C)=O)c2c1`, with “inactive”. On to `Cc1ccc(O)cc1`, for which the molecule was called inactive. Then `CC(O)CN(CCN(CC(C)O)CC(C)O)CC(C)O` (stereo not given), with “inactive”; and `CCCCC1C(=O)N(c2ccccc2)N(c2ccccc2)C1=O`, with “inactive”; and `CC1(C)[C@@H]2CC[C@@]1(C)C(=O)C2`, with “inactive”. Turning to `CC(C)[C@@H]1CC[C@@H](C)C[C@H]1O`, the molecule was called inactive. Next, `Nc1ccc(S(=O)(=O)c2ccc(N)cc2)cc1`: “inactive”; `c1ccc2[nH]ccc2c1`: “inactive”; `CC(=O)OCC(COC(C)=O)OC(C)=O`: “inactive”. For `O=C(O)CCCCC(=O)O`, the molecule was called inactive. For the molecule `NC(=O)c1ccccc1O`, the result was inactive.

With `CCCCC(CC)COC(=O)/C=C/c1ccc(OC)cc1` (stereo not given), the call was inactive. With `CCCCOC(=O)CC(CC(=O)OCCCC)(OC(C)=O)C(=O)OCCCC`, the molecule was called inactive.

As for `O=C(O)c1cccc([N+](=O)[O-])c1`, the call was inactive. `O=C(O)c1[nH]n(-c2ccc(S(=O)(=O)O)cc2)c(=O)c1N=Nc1ccc(S(=O)(=O)O)cc1`: the molecule was called inactive. Next, `CCC1(c2ccccc2)C(=O)NCNC1=O`: “inactive”; `Nc1ccc(S(=O)(=O)Nc2nccs2)cc1`: “inactive”; `CCCN(CCC)S(=O)(=O)c1ccc(C(=O)O)cc1`: “inactive”. Next, `O=C(c1ccccc1)c1ccccc1`: “inactive”.

For `Oc1ccc(/C=C/c2cc(O)cc(O)c2)cc1`, the molecule was classed as inactive. As to `O=C(O)C(=O)O`, the molecule was called inactive. In the case of `NS(=O)(=O)c1cc(C(=O)O)c(NCc2ccco2)cc1Cl`, the outcome was inactive.

For `O=c1cc[nH]c(=S)[nH]1`, the call was inactive.

As to `NC(=O)c1cnccn1`, the molecule was called inactive. Then `NC(N)=O`, with “inactive”; and `C1N2CN3CN1CN(C2)C3`, with “inactive”.
